For some assays here: Entries with a potency or affinity are not part of this list.

Holding throughout (set-up): scale not given: direction of the effect not stated beside the values
Assay [1] addresses Protein translocase subunit SecA (Escherichia coli (strain K12)) (UniProt P10408). As to the kind of experiment: Assay to Identify E. coli SecA ATPase Inhibitors. The format is functional. Conditions: 30 µM.
For assay [2], the target named is T1, Ubiquitin-activating enzyme e1, putative (Leishmania donovani (strain BPK282A1)) (UniProt E9BSI1).
T1 sequence (whole entry): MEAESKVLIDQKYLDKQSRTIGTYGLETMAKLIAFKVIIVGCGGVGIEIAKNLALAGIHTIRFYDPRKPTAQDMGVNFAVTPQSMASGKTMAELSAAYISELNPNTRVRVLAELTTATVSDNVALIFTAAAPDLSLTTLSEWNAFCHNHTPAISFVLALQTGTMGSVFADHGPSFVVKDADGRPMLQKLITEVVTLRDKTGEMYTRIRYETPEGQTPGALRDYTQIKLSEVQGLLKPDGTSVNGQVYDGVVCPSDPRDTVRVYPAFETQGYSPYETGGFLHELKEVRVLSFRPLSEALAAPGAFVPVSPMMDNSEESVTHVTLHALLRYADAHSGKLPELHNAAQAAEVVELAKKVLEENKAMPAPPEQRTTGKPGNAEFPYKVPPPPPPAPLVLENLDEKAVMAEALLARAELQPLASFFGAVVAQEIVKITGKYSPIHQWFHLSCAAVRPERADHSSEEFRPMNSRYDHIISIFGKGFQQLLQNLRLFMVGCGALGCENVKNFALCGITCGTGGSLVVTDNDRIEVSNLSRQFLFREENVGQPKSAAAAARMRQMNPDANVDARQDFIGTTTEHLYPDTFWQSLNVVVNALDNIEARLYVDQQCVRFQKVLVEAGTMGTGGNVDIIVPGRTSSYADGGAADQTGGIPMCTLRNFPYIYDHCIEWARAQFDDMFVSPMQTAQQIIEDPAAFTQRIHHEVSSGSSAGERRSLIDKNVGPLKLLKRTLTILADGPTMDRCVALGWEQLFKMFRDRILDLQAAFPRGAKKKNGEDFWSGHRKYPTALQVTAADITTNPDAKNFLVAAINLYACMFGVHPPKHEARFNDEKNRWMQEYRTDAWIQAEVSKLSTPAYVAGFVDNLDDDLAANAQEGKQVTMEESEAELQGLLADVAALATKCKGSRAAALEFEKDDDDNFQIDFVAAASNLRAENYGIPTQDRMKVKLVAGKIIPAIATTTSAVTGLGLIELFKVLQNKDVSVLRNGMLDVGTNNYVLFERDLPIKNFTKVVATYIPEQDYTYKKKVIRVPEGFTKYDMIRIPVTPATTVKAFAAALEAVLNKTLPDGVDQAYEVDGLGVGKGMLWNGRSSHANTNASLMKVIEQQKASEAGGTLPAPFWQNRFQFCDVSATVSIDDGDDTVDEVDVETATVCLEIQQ
As to the kind of experiment: Leishmania donovani Ubiquitin Activating Enzyme (LdE1). The conditions noted are these: 30 µM. In kind it is functional.

The target in assay [3] is AMP-activated protein kinase, AMPK (Homo sapiens) (UniProt P54646+O43741+P54619+Q9UGJ0+Q9Y478+Q13131+Q9UGI9). As to the kind of experiment: AMP-dependent Kinase enzyme assay. An in vitro enzyme assay that detects ADP turnover that is directly proportional to AMPK activity. This uses naive AMPK that is activated during the assay with MK-8722. In kind it is functional. The conditions noted are these: 30 µM.

In assay [4] the target is Sialic acid-binding Ig-like lectin 9 (Homo sapiens) (UniProt Q9Y336). As to the kind of experiment: Hs-Siglec9 ALPHAscreen SOP 20170721. The conditions noted are these: 10 µM. (Alpha assays give light when donor and acceptor beads are brought close together.)
Sequence of Sialic acid-binding Ig-like lectin 9 (Homo sapiens) (Q9Y336 whole entry): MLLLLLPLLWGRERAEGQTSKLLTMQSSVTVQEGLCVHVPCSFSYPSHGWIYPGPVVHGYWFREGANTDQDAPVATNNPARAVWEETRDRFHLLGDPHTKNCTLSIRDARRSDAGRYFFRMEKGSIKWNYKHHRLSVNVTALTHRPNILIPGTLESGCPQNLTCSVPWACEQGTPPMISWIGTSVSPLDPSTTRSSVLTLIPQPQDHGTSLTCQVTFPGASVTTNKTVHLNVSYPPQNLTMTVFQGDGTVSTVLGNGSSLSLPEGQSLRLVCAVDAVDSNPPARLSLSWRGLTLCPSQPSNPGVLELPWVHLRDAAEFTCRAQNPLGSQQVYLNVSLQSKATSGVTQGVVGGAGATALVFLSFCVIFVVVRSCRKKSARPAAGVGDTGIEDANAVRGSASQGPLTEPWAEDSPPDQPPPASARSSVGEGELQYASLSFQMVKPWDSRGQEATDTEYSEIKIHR
In assay [5] the test system is Trypanosoma cruzi. As to the kind of experiment: Trypanosoma cruzi phosphomannomutase and mannose-1-phosphate guanylyltransferase assay. The conditions noted are these: 10 µM. In kind it is functional.
For assay [6], the target named is T2, Arginase-2, mitochondrial (Homo sapiens) (UniProt P78540).
T2 sequence (whole entry): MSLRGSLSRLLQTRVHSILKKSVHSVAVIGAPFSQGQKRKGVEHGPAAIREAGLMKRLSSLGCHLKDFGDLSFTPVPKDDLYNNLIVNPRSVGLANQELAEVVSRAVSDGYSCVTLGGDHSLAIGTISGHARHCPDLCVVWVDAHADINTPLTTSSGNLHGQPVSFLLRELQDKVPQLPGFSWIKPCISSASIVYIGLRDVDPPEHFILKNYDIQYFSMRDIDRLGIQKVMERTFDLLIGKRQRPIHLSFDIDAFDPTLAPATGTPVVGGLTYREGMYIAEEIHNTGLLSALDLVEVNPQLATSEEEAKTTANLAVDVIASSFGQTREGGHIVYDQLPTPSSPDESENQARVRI
As to the kind of experiment: in vitro enzyme assay to detect the production of urea directly proportional to the activity of Arginase II. Also: in the data most compounds retested in dose-response had high values. In kind it is functional. Conditions: 33.3 µM.

Assay [7] deals with T3, Proteasome subunit beta (Trypanosoma cruzi) (UniProt O96673).
T3 sequence (whole entry): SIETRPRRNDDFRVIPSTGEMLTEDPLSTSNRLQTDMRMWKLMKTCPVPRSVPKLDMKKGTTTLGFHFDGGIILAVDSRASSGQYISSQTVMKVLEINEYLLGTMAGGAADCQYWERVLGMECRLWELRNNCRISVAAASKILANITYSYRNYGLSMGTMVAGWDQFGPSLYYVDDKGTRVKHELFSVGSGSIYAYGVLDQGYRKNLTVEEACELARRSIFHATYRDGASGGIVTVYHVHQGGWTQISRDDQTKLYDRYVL
As to the kind of experiment: Trypanosoma cruzi proteasome chymotrypsin-like activity (TcProtChymo) assay. Also: in the data most compounds retested in dose-response had high values. The format is functional. Conditions: 9.37 µM.

For assay [8], the species on record is Homo sapiens. As to the kind of experiment: To identify inhibition of the IFN signalling (Jak-Stat) pathway via expression of an eGFP reporter gene under the control of an IFN-stimulated response element (ISRE) containing MxA promoter. Conditions: 30 µM. In kind it is functional. Background: Reporter assays use an easily measured gene product as a stand-in for the process of interest.

Assay [9] deals with T4, Tyrosyl-tRNA synthetase, putative (Trypanosoma cruzi (strain CL Brener)) (UniProt Q4DSP6).
T4 sequence (whole entry): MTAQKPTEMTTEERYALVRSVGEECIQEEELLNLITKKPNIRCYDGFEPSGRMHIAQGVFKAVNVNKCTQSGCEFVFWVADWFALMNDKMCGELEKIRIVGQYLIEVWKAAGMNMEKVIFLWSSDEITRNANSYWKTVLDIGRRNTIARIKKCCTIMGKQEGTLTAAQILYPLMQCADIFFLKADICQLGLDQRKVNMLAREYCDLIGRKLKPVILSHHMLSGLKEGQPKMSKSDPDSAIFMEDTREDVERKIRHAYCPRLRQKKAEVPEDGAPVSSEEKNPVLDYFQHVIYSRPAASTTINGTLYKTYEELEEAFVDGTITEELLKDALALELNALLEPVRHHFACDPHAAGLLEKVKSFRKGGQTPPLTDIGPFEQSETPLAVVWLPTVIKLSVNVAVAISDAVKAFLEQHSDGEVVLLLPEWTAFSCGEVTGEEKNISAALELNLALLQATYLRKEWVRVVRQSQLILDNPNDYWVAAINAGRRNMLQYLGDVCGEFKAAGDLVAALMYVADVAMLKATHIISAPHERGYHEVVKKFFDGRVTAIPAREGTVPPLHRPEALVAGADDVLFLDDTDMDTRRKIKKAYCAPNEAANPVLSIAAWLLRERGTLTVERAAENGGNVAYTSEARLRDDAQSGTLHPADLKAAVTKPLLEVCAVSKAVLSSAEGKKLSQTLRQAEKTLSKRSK
As to the kind of experiment: Trypanosoma cruzi tyrosyl tRNA synthetase (TcYRS) _High Tyrosine SOP. Also: in the data most compounds retested in dose-response had high values. Conditions: 30 µM. In kind it is functional.

The target of assay [10] is T4, Tyrosyl-tRNA synthetase, putative (Trypanosoma cruzi (strain CL Brener)). As to the kind of experiment: Trypanosoma cruzi tyrosyl tRNA synthetase (TcYRS) SOP. The format is functional. Conditions: 30 µM.
For assay [11], the target named is Chromo domain-containing protein 1 (Saccharomyces cerevisiae (strain ATCC 204508 / S288c) (Baker's yeast)) (UniProt P32657). As to the kind of experiment: ScCHD-1 Enzyme Inhibition Assay. Also: in the data most compounds retested in dose-response had high values. The format is functional. The conditions noted are these: 30 µM.
Sequence of Chromo domain-containing protein 1 (Saccharomyces cerevisiae (strain ATCC 204508 / S288c) (Baker's yeast)) (P32657 whole entry, the tested form may be a part): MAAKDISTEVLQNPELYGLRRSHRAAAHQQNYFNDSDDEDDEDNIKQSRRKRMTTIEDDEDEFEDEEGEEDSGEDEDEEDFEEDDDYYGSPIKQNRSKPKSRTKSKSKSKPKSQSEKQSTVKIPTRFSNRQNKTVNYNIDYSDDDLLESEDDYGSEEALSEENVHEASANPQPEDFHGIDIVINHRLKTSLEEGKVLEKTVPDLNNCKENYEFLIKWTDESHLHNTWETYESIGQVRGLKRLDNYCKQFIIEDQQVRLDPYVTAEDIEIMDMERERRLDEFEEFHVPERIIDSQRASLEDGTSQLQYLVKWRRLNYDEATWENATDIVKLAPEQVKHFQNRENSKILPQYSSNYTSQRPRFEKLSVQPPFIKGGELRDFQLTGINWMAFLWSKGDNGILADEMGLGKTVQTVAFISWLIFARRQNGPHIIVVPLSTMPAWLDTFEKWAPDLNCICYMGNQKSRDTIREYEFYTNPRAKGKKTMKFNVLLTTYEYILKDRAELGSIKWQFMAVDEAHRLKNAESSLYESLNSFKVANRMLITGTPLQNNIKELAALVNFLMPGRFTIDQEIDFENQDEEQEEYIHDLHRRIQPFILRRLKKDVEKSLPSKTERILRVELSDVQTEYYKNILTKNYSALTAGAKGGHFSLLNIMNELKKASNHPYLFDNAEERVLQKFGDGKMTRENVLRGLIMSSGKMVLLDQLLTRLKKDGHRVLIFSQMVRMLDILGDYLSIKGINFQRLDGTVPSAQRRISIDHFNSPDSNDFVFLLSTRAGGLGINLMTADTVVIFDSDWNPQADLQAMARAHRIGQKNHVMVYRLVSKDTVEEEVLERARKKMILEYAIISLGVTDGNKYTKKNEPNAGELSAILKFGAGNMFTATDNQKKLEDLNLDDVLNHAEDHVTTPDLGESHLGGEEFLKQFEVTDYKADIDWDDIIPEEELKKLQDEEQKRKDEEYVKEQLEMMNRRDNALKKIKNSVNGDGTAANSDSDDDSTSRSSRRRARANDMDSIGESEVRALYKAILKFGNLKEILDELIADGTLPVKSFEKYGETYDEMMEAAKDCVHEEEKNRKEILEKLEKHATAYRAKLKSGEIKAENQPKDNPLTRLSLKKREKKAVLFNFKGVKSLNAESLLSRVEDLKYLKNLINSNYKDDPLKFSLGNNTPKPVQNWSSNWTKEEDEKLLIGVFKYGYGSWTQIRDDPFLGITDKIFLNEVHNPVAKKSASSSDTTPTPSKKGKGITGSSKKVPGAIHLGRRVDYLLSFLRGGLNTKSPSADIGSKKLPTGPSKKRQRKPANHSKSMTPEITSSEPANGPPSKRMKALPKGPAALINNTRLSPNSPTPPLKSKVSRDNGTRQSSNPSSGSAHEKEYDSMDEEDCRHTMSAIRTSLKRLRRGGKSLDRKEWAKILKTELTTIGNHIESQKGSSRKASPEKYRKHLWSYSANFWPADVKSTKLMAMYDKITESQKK

Sequence of Protein translocase subunit SecA (Escherichia coli (strain K12)) (P10408 whole entry): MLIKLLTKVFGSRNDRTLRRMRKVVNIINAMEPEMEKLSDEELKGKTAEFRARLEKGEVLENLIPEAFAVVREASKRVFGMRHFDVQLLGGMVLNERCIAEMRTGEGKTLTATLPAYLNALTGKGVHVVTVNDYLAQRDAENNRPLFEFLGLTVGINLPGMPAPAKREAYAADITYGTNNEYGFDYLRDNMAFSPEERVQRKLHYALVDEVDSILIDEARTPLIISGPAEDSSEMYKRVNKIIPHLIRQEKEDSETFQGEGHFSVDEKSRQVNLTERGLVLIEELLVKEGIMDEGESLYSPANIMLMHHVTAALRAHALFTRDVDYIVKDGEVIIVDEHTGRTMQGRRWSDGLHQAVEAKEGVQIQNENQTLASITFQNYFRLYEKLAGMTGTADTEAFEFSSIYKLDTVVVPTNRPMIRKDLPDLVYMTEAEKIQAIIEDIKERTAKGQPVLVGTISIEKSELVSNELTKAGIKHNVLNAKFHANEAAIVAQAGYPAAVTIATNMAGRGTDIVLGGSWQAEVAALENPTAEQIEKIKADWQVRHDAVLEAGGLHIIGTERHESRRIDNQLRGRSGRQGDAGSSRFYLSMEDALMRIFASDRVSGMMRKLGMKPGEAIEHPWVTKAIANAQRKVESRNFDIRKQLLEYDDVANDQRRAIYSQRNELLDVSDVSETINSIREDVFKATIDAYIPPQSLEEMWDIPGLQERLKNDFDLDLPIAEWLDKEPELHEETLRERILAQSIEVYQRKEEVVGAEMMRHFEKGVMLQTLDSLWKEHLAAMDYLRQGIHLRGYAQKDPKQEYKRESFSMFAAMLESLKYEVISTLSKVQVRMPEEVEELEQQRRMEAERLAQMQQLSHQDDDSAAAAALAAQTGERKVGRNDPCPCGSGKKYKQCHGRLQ

For the molecule `O=C(CSc1ccncc1)N1C[C@H]2CC[C@@H]1CN(Cc1cccnc1)C2`, the Percent Effect in [1] was -4.31%; in assay [2], 16.4%; in [3], 10.6%; in [4] it was 8.46%; in [5], 7.05%; in assay [6], 2.27%. Also, the Percent Effect in [7] was 6.74%; in assay [8], 9.78%; in assay [9] it was 5.38%; in assay [10], 15%; in assay [11], -4%.
With `CN1CCC(CCNC(=O)c2ccc(N(C)S(C)(=O)=O)cc2Cl)CC1`, the Percent Effect is -4.43% in assay [1]; -10.4% in [2]; -1.14% in [3]; 0.479% in assay [4]; -3.44% in [5]; 29% in assay [6]. Further, the Percent Effect in [7] is 6.16%; in assay [8], -1.88%; in assay [9] it was 0%; in assay [10], -3.7%; in [11], 2.38%.
Consider `COc1cc(C(=O)N(Cc2cnn(C)c2)C(C)C)ccc1OCC(N)=O`, for which the Percent Effect in assay [1] was -7.3%; in assay [2], 18.4%; in assay [3], -10.1%; in assay [4], -6.52%; in assay [5] it was -5.32%; in assay [6] it was 0%. Also, the Percent Effect is 10.4% in [7]; 9.36% in assay [8]; 0.493% in assay [9]; 6.17% in assay [10]; -2.3% in assay [11].
Take `Cn1cc(C(=O)NCc2cn3c(n2)CN(CC2CCOCC2)CC3)cn1`: the Percent Effect in assay [1] was -2.09%; in assay [2], 5.41%; in assay [3], 26.2%; in [4], -3.62%; in assay [5] it was -1.95%; in assay [6], 1.67%. Besides, the Percent Effect in assay [7] is 11.9%; in assay [8], 20.1%; in assay [9], 7.92%; in assay [10] it was 15.8%; in [11], -0.801%.
Consider `CC1CCCN(CCNC(=O)c2ccn(-c3ccccc3)n2)C1` (stereo not given), for which the Percent Effect in [1] is -0.427%; in assay [2] it was 18.2%; in assay [3], 2.11%; in assay [4], -6.84%; in [5], -8.05%; in [6], 4.63%. Further, the Percent Effect in assay [7] is 5.07%; in [8], 16.5%; in assay [9], 8.74%; in assay [10], 12.2%; in assay [11], -8.6%.
In the case of `CC(C)c1nc(N2CC(N3CCCCC3C)C2)c2cnn(C)c2n1` (stereo not given), the Percent Effect in [1] is -7.05%; in assay [2] it was -2.74%; in assay [3] it was -1.43%; in assay [4], -2.38%; in assay [5], -7.14%; in [6] it was -2%. For the same molecule, the Percent Effect in assay [7] is 4.54%; in assay [8] it was 4.43%; in assay [9], -3.12%; in assay [10] it was 8.64%; in [11] it was -2.78%.
Turning to `c1ccc(CN2CC[C@@H]3O[C@H](COCc4ccncc4)CC[C@@H]32)nc1`, the Percent Effect in assay [1] was -0.0418%; in [2], 10.7%; in assay [3], -4.7%; in [4] it was -5.18%; in [5], -8.46%; in assay [6], 5.83%. Moreover, the Percent Effect was 9.07% in assay [7]; -4.23% in assay [8]; 4.25% in assay [9]; 8.97% in assay [10]; -2.83% in assay [11].
`CC(C)CN1CCN(Cc2nc3ccccc3[nH]2)[C@H]2CS(=O)(=O)C[C@H]21`: the Percent Effect is -0.363% in [1]; 10.8% in [2]; 1.86% in assay [3]; -1.7% in [4]; -6.35% in assay [5]; 2.73% in assay [6]. The Percent Effect in assay [7] was 5.41%; in assay [8], 0.0398%; in assay [9] it was 14%; in [10] it was 23.5%; in assay [11], -6.24%.
With `Cc1ccc(CN2CCn3c(C(=O)N(C)C)cnc3C2)s1`, the Percent Effect was -2.48% in [1]; 10.7% in assay [2]; 8.35% in assay [3]; -0.423% in assay [4]; -4.53% in assay [5]; 3.5% in [6]. Moreover, the Percent Effect in assay [7] is 7.67%; in assay [8] it was 3.77%; in assay [9], 3.19%; in assay [10], 8.97%; in assay [11], -5.78%.
As for `CN(C)C(=O)NC1COC2(CCN(Cc3ccccc3)CC2)C1` (stereo not given), the Percent Effect in assay [1] was -6.16%; in assay [2], 0%; in assay [3], 7.68%; in assay [4], -1.66%; in assay [5], -3.94%; in assay [6] it was 1.17%. Besides, the Percent Effect in [7] is 6.26%; in assay [8] it was 21.5%; in assay [9] it was -3.19%; in [10] it was -6.41%; in assay [11] it was -1.6%.

Source of the values: ChEMBL document CHEMBL3988442, “University of Dundee, Small-Polar-MMV Screening Library” (2021).
